An excerpt weighted towards active compounds, which were near 6.7% of everything screened.
T cruzi growth-1 = inhibitors of T. cruzi proliferation; T. cruzi beta-gal in NIH3T3, GalScreen luminescence, 90 h; inhibition, % at 8.34 µM; 77,000 tested, 5.9% active;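 active = mean inhibition above about 93%, with at least 55% of replicates each passing it, limit read from the data, passing the limit was not always enough; inconclusive = only one of those two conditions holds; inactive = neither condition holds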
C diff growth = blocks growth of Clostridium difficile. Clostridium difficile clinical isolate growth, OD600, 24 h; stronger effect = lower value. growth activity, negative = inhibition, % at 16 µg/mL (by protocol). 86,000 tested, 0.25% active. AID 1259249;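 active = mean growth activity at or below -80% and every replicate also at or below -80%; inconclusive = mean at or below -80% but some replicate above -80%; inactive = mean growth activity above -80%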
Pf Dd2 inh = inhibitors of Plasmodium falciparum Dd2 growth; P. falciparum Dd2 growth, SYBR Green, 72 h; stronger effect = lower value; activity change, % at 10 µM; 94,000 tested, 2.3% active; AID 1159554; in the data active = activity change below about -80%; inconclusive = no clear call, values can overlap the other calls
T cruzi growth-2 = inhibitors of T. cruzi proliferation. shares compounds with T cruzi growth-1. 5,600 tested, 72% active. T. cruzi beta-gal in NIH3T3, GalScreen luminescence, 90 h. inhibition, % at 8.35 µM. AID 651739;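 active = mean replicate inhibition above about 95% and at least 55% of replicates individually reaching it, limit read from the data; inconclusive = only one of the two criteria is met; inactive = neither criterion is met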
T cruzi growth-3 = blocks T. cruzi growth in NIH3T3 host cells. T. cruzi beta-gal in NIH3T3, GalScreen luminescence, 90 h. shares compounds with T cruzi growth-1. inhibition, % at 2.09 µM. 5,600 tested, 21% active;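 active = mean inhibition above about 95%, with at least 55% of replicates also reaching it, limit read from the data; inconclusive = meets just one of the two conditions; inactive = meets neither condition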
NIH3T3 tox = NIH/3T3 (mouse) viability loss; cytotoxicity (signal decrease), % at 8.35 µM; 5,600 tested, 14% active; NIH/3T3 viability, CellTiter-Glo ATP luminescence, 90 h; shares compounds with T cruzi growth-1;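 active = mean signal decrease across replicates above about 35% based on untreated-well scatter, with enough replicates individually passing, limit read from the data; inconclusive = no rule stated though some were filed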
3T3 cytotox 2 = NIH/3T3 (mouse) viability loss; shares compounds with T cruzi growth-1; NIH/3T3 viability, CellTiter-Glo ATP luminescence, 90 h; inhibition, % at 24.9 µM; 5,600 tested, 56% active; AID 651744;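 active = mean loss of cell viability signal at or above a set limit, and enough replicates individually reaching it; inconclusive = meets only the mean limit or only the replicate share; inactive = meets neither condition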
Of the large screens only hits and unclear results are named; the others gave an inactive call (follow-up assays come after a bar, where shown); ! = repeats disagree.

CO[C@@H]1CN(C)C(=O)c2ccc(NC(=O)C3CCOCC3)cc2OC[C@@H](C)N(C)C[C@H]1C	none
C[C@H]1CN([C@@H](C)CO)C(=O)Cc2cc(NS(=O)(=O)c3ccc(Cl)cc3)ccc2O[C@@H]1CN(C)Cc1ccc2c(c1)OCO2	T cruzi growth-1 107 | T cruzi growth-2 98 | T cruzi growth-3 inactive | NIH3T3 tox inactive | 3T3 cytotox 2 inactive
COCCNC[C@H]1[C@@H](c2ccccc2)[C@@H](CO)N1c1nc(C)c(C)s1	T cruzi growth-1 103 | T cruzi growth-2 inactive | T cruzi growth-3 inactive | NIH3T3 tox inactive | 3T3 cytotox 2 inactive
Cc1cccc(S(=O)(=O)N2CCCCN3[C@H](CO)[C@@H](c4ccc(C#C[C@H](C)O)cc4)[C@@H]3C2)c1	none
C[C@H](CO)N1C[C@H](C)[C@@H](CN(C)Cc2ccc(-c3ccccc3)cc2)Oc2ccc(NC(=O)CCN3CCOCC3)cc2CC1=O	T cruzi growth-1 99 | T cruzi growth-2 114 | T cruzi growth-3 inactive | NIH3T3 tox inactive | 3T3 cytotox 2 105
N#C[C@@H]1[C@H](c2ccccc2/C=C/c2ccccc2)[C@H](CO)N1S(=O)(=O)c1cccc(F)c1	none (no result: T cruzi growth-1)
C[C@H](CO)N1C[C@H](C)[C@@H](CN(C)Cc2ccncc2)Oc2ccc(NS(=O)(=O)c3cccs3)cc2CC1=O	none
COc1ccc(C#Cc2ccc3c(c2)O[C@@H](CN(C)C(=O)c2ccccn2)[C@H](C)CN([C@@H](C)CO)S3(=O)=O)cc1	none (no result: T cruzi growth-1)
C[C@@H]1CN([C@H](C)CO)S(=O)(=O)c2ccc(C#Cc3ccccc3)cc2O[C@@H]1CN(C)S(=O)(=O)c1ccccc1F	T cruzi growth-1 122 | T cruzi growth-2 105 | T cruzi growth-3 106 | NIH3T3 tox inactive | 3T3 cytotox 2 52
CCC(=O)NC[C@H]1[C@@H](c2ccc(C3=CCCC3)cc2)[C@H](CO)N1C(C)=O	T cruzi growth-1 101 | T cruzi growth-2 inactive | T cruzi growth-3 inactive | NIH3T3 tox inactive | 3T3 cytotox 2 inactive
COc1cccc(S(=O)(=O)Nc2ccc3c(c2)OC[C@H](C)N(Cc2ccccc2F)C[C@@H](C)[C@H](OC)CN(C)C3=O)c1	none (no result: C diff growth)
Cc1ccccc1S(=O)(=O)N1CC[C@@H]2[C@H]1c1cc(-c3ccc(F)cc3)ccc1N[C@@H]2CO	none
C[C@H]1CN([C@@H](C)CO)C(=O)c2cc(NC(=O)CCC(F)(F)F)ccc2O[C@H]1CN(C)S(=O)(=O)c1ccc(Cl)cc1	none
COc1ccc(-c2ccc3c(c2)[C@@H]2[C@@H](CCN2C(=O)Nc2ccc(F)cc2)[C@H](CO)N3C)cc1	none (no result: T cruzi growth-1)
O=C(C[C@@H]1CC[C@H](NC(=O)c2ccccn2)[C@H](CO)O1)NCc1cccc(F)c1	none
O=C(C[C@H]1CC[C@H]2[C@@H](COC[C@@H](O)CN2C(=O)Nc2ccc(Cl)c(Cl)c2)O1)NCc1ccccc1	none (no result: C diff growth)
C[C@@H]1CCCCO[C@@H](CN(C)S(C)(=O)=O)[C@@H](C)CN([C@H](C)CO)C(=O)c2cc(NS(=O)(=O)c3cccs3)ccc2O1	none
CC(C)NC(=O)N(C)C[C@H]1Oc2cc(-c3ccccc3)ccc2S(=O)(=O)N([C@H](C)CO)C[C@H]1C	none
Cc1ccc(-c2ccc3c(c2)O[C@@H](CN(C)Cc2cccnc2)[C@H](C)CN([C@@H](C)CO)S3(=O)=O)cc1	T cruzi growth-1 117, Pf Dd2 inh -81 | T cruzi growth-2 98 | T cruzi growth-3 96 | NIH3T3 tox 51 | 3T3 cytotox 2 100
C[C@@H]1CN([C@H](C)CO)C(=O)c2cc(NC(=O)C3CC3)ccc2O[C@H]1CN(C)C(=O)Nc1ccc2c(c1)OCO2	none
C[C@@H](O)C#Cc1ccc2c(c1)O[C@@H](CN(C)C(=O)Nc1ccccc1)[C@@H](C)CN([C@@H](C)CO)S2(=O)=O	none
CCCC#Cc1ccc2c(c1)O[C@H](CN(C)Cc1ccncc1)[C@@H](C)CN([C@H](C)CO)S2(=O)=O	T cruzi growth-1 118 | T cruzi growth-2 98 | T cruzi growth-3 inconclusive | NIH3T3 tox 37 | 3T3 cytotox 2 104
O=C(CN1CCOCC1)NCC[C@H]1CC[C@H](NC(=O)c2ccccc2F)[C@@H](CO)O1	none (no result: C diff growth)
O=C([C@@H]1[C@@H](CO)[C@@H]2Cn3c(cccc3=O)[C@@H]2N1CC1CCCC1)N1CCOCC1	none
CN(C)CCCNC(=O)C[C@H]1CC[C@@H]2[C@@H](COc3ccc(NC(=O)C4CCC4)cc3C(=O)N2C)O1	none
C[C@@H]1CN([C@H](C)CO)S(=O)(=O)c2ccc(-c3cccnc3)cc2O[C@H]1CN(C)Cc1ccncc1	none
O=S(=O)(c1ccccc1)N1CC[C@@H]2[C@H](CO)Nc3ccc(C#Cc4cccc(F)c4)cc3[C@@H]21	T cruzi growth-1 inconclusive | T cruzi growth-2 101 | T cruzi growth-3 111 | NIH3T3 tox 46 | 3T3 cytotox 2 59
O=C(c1cnccn1)N1CC[C@@H]2[C@H]1c1cc(-c3ccccc3F)ccc1N[C@@H]2CO	T cruzi growth-1 100 | T cruzi growth-2 107 | T cruzi growth-3 inactive | NIH3T3 tox inactive | 3T3 cytotox 2 44
CCCN(C)C[C@H]1OCCCC[C@H](C)Oc2ccc(NS(=O)(=O)c3cccs3)cc2C(=O)N([C@H](C)CO)C[C@H]1C	Pf Dd2 inh inconclusive
COc1ccc(CN2C[C@H](C)[C@@H](OC)CN(C)C(=O)c3cc(NC(=O)c4nc5ccccc5s4)ccc3OC[C@H]2C)cc1	none (no result: T cruzi growth-1, C diff growth)
C[C@H](CO)N1C[C@H](C)[C@H](CN(C)Cc2ccc3c(c2)OCO3)OCCCC[C@H](C)Oc2ccc(NS(=O)(=O)c3cccs3)cc2C1=O	none
Cc1cccc(-c2ccc([C@@H]3[C@@H](CO)N4CCCCN(S(=O)(=O)c5cccc(C)c5)C[C@@H]34)cc2)c1	none
CCC(=O)N(C)C[C@H]1Oc2cc(C#CCN(C)C)ccc2S(=O)(=O)N([C@H](C)CO)C[C@H]1C	none
CCCN(C)C[C@@H]1OCCCC[C@H](C)Oc2ccc(NC(=O)Nc3ccc(F)cc3)cc2C(=O)N([C@H](C)CO)C[C@@H]1C	none (no result: Pf Dd2 inh)
C/C=C/c1cnc2c(c1)C(=O)N([C@@H](C)CO)C[C@H](C)[C@H](CN(C)Cc1ccc(F)cc1)O2	T cruzi growth-1 114 | T cruzi growth-2 inactive | T cruzi growth-3 inactive | NIH3T3 tox inactive | 3T3 cytotox 2 48
O=C(C[C@@H]1C[C@H]2c3cc(NC(=O)NC4CCCC4)ccc3O[C@H]2[C@H](CO)O1)NCc1ccc(Oc2ccccc2)cc1	none (no result: T cruzi growth-1)
CCC(=O)N1CCCCN2[C@H](CO)[C@@H](c3ccc(C#Cc4ccccc4F)cc3)[C@H]2C1	T cruzi growth-1 112 | T cruzi growth-2 102 | T cruzi growth-3 inactive | NIH3T3 tox inactive | 3T3 cytotox 2 104

From PubChem
